How the values were obtained:
ETS1 = molecular target: T1, ETS1 (UniProt P14921); assay: ETS1 binding intensity (PBM fluorescence), ETS1 alone (arbitrary fluorescence units); higher = stronger binding; settings: ETS1 concentration 1 nM; RUNX1 concentration 0 nM
T1 sequence: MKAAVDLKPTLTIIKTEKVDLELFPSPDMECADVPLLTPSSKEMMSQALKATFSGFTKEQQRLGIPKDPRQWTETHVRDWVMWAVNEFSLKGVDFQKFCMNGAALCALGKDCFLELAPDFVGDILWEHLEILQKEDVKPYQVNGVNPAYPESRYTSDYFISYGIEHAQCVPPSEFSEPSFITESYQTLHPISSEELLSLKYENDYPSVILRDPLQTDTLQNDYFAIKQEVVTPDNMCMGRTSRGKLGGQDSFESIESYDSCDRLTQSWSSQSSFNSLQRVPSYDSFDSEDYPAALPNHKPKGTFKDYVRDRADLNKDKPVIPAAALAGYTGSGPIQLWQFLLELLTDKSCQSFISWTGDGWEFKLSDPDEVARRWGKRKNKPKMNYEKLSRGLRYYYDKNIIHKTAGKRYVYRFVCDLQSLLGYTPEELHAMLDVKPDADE

RUNX1 [1] = molecular target: RUNX1 (UniProt Q01196); assay: RUNX1 binding intensity (PBM fluorescence), RUNX1 alone (arbitrary fluorescence units); higher = stronger binding; settings: RUNX1 concentration 2 nM; ETS1 concentration 0 nM
Sequence of RUNX1 (Q01196 whole entry): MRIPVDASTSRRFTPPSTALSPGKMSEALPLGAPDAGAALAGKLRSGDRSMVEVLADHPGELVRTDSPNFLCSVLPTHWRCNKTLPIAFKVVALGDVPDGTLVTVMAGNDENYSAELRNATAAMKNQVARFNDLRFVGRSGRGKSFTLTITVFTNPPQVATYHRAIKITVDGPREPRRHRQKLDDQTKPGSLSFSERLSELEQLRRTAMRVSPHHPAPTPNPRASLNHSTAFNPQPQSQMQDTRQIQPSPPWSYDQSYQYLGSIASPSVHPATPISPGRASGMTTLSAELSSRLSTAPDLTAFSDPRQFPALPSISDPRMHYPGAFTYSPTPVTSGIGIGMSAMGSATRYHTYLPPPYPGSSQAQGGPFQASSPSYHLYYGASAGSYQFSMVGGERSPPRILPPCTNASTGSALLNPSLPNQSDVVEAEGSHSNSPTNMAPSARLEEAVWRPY
Procedure: (§1)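 Cooperative gcPBM on 36-bp genomic probes with neighbouring ETS1 and RUNX1 sites. Recombinant human RUNX1 (2 nM) was incubated alone or with ETS1 (25 nM) and detected with anti-RUNX1 antibody plus Alexa488 secondary. Values are medians over 4 replicate spots; the RUNX1+ETS1 data were normalised to the RUNX1-only data. The probes sit in constant array flanks that are not printed.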

RUNX1 [2] = molecular target: RUNX1 (UniProt Q01196); assay: RUNX1 binding intensity (PBM fluorescence) in presence of ETS1, normalised to RUNX1-only experiment (arbitrary fluorescence units); higher = stronger binding; settings: RUNX1 concentration 2 nM; ETS1 concentration 25 nM
Procedure: as §1
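Wherever RUNX1 binding intensity (PBM fluorescence) in presence of ETS1, normalised to RUNX1-only experiment is given: Full-length recombinant human ETS1 or RUNX1 bound to double-stranded 36-bp genomic probes on microarrays, detected by protein-specific primary antibody and Alexa488 secondary, spot fluorescence as median of four replicate spots.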
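Wherever RUNX1 binding intensity (PBM fluorescence), RUNX1 alone is given: Full-length recombinant human RUNX1 bound to double-stranded 36-bp genomic probes on a high-density microarray, scored as Alexa488 fluorescence per spot via anti-RUNX1 antibody, median of four replicate spots.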

| Sequence | ETS1 binding intensity (ETS1) | RUNX1 binding intensity (RUNX1 [1]) | RUNX1 binding intensity (RUNX1 [2]) |
| --- | --- | --- | --- |
| GCCCGCGGCTCCGGAAGCGGCTGCGGCCCCGACCGG | 3000 | 678 | 1040 |
| GAGGGCTGCTTCCTGCTCTGTGGAGGCCGCAGCGGG | 555 | 682 | 1270 |
| TCTGTGACTACGCGGATGTTGTGGGCGGCTACATGC | 1000 | 749 | 869 |
| ACAAGGACTTCCGCCTCCCTGCGGTCCCTCCCCTAC | 965 | 1110 | 2720 |
| CAACCCGGAAGCACTAACGGAGAAACCGCAACTCGG | 729 | 3460 | 12700 |
| ATTTCGCTGAAAACAGGAAACCACGAAGCCCAGATG | 3270 | 899 | 1250 |
| CAGAGCAGAGAGGAAGTGGTGGTGGCCACAGTCCCA | 1760 | 686 | 1220 |
| CACCTCGGGGGTTTCCGGTCCGTGGTTAGCTCCTTC | 2600 | 1030 | 2930 |
| TCTAAATCACTTCCTGTTACAGAAACCACAGGCCTG | 4300 | 1220 | 4430 |
| GTTCAGCAGGAAGTGGATGTGGATGTGTGGTTGCCA | 3230 | 826 | 1290 |
| GTCCCCGTAACAGGATGTGGTGAGCTGTTATACCAC | 6710 | 802 | 4520 |
| AGCCACATCCTCCCTTAGGTCTGACCGCAGCTTAAC | 381 | 4190 | 5430 |
| GAAGTGTGCTCTTCCGGTACCTGCGGTTCGTTGCGC | 1770 | 808 | 2670 |
| AGCGACAGCGGATGCTCTCTGGCCGCAACATTCTTT | 880 | 769 | 1080 |
| TCTGTCGTCCCACTTCCTGCTGCGGTTTCCACCTCG | 3340 | 8620 | 21300 |
| AACTGGGCGGAAAGAACGGCTAACCGCAAGCTGCCG | 429 | 11800 | 23900 |
| TAGCCGTACGGAAATGTTTGTGGTTCTCTGCATCTA | 647 | 912 | 1230 |
| CACTTCCTGTCAAAGCCAGTTCCTTAACCGCTTAGG | 1610 | 948 | 2930 |
| CAAGAGAAAGGAAGTGGAAGCTCTTGTGGTCTGGAA | 1460 | 733 | 1240 |
| GAGCAGGAAGCACCCCCAGCACAGGCCTGCGGTGAG | 438 | 741 | 911 |
| GTTAGCGTGATCGGAGGATGTGGTTTTCCTCCCTCT | 1440 | 942 | 1930 |
| GCCACACTGGCGGAAATGGTGGTTACTGTTCGAGCC | 3510 | 711 | 1560 |
| GAAAAAAATGAGCTTCCTTTAACCACAACTGTATTA | 508 | 1350 | 2340 |

| Sequence | ETS1 binding intensity (ETS1) | RUNX1 binding intensity (RUNX1 [1]) | RUNX1 binding intensity (RUNX1 [2]) |
| --- | --- | --- | --- |
| ACACAGGAAGGACGCACGCTCCCGCCCCAACCACAT | 690 | 901 | 1060 |
| GGGTCTCCAGGAAGCCACTCACCACAAACTTTGACA | 482 | 1080 | 1480 |
| TCATGCTGCTTCCTGCCCAACCCGCAGTTCCGATAA | 890 | 1120 | 2350 |
| ATGTGCCCAAAGGATGTCACCGCAAAGATCATAGGA | 561 | 1250 | 1820 |
| GACAGACCTTAGGAAGTCGCGGTTTCATCAGGGCTT | 422 | 916 | 1220 |
| GTAGGGAAGACGGGATGTGGGTTTTCAGCCGTGGCC | 1220 | 730 | 2520 |
| CAAGGCACCAACGGATGTGGTATCTGGTGAGGGCTT | 2150 | 846 | 2430 |
| TGAAGCAGGCGGAAGTGCTGTGGTTTCTGGCGACTG | 4090 | 939 | 2830 |
| GCAGAACCAGAAACAGGATGTGGGTTCCCCTTTAAG | 7390 | 826 | 4550 |
| GGCAGGAAAGAGCTGATGCATTTCAACCGCAGCCTG | 520 | 1110 | 1040 |
| CCACCCTCCGTCCGGCCGCGACCGCGAGGAGGAAGA | 948 | 841 | 1130 |
| TCCCCGGCAGCTTCCTCGCCCCGACCGCAGTGTTCC | 368 | 1780 | 1570 |
| GGCCCCTGCTTCCGGGTGTGACGCGAACCGCGGGCA | 616 | 687 | 1400 |
| TCCTAAAGCAGGAAATAGTGAGGCTACCGCAGTGTC | 4180 | 713 | 1090 |
| TTCAACAGGATATTGCTTTGTTACCACAGGCCCTTT | 1590 | 946 | 1490 |
| GCATTTACGGGCAGGAAATGAAACCACAGAGTACAA | 5420 | 1360 | 3610 |
| GGCCTGTCACACACAGGAAGCGGTCACAGAAAAGCT | 4530 | 795 | 2140 |
| CTCAGCTCCGCGGAAGTTGCGGTAAGTGGAGCTTTG | 962 | 2210 | 5790 |
| AATTGAGACAGGAAATGTTGGTTTGTGGTCAGGCAC | 5020 | 1170 | 3130 |
| TACCCCGCCGGAAGCCCCCTGCTCTGTGGGAACCGG | 2480 | 894 | 1270 |
| TCAAGTTTGGTAACAGGATGTGGTAGGAGGAACACA | 8320 | 747 | 1730 |
| AGGCTGTGTGAAGGATGTGGTCAGGCGGAGGCCAGG | 604 | 921 | 1600 |
| GCTCTGGGTCACACAGGATGTGGTTTTTGAAGTTTG | 8060 | 1210 | 10400 |

From the supplement of paper PMC10681739
